For assay [1], the target named is Estrogen receptor beta (Homo sapiens) (UniProt Q92731). The assay can be described thus: qHTS assay to identify small molecule agonists of the estrogen receptor beta (ER-beta) signaling pathway (AID 1259377; active means well fitted activation curve with a large enough effect in the signal ratio in the repeat runs, not every such curve was filed as active; the % refers to the signal ratio). The essentials: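 Screening used GripTite ER-beta-UAS-bla cells held in 2% charcoal-stripped FBS medium. After overnight (16 hr) compound incubation at 37C, beta-lactamase activity was detected with a FRET substrate by fluorescence.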
On the technique in general: Quantitative high-throughput screening tests each substance at several concentrations.

The nature of assay [2]: qHTS assay to identify small molecule agonists of the estrogen receptor beta (ER-beta) signaling pathway - cell viability counter screen (AID 1259380; active means well fitted curve in the direction sought with a large enough effect in the repeat runs; an effect the other way counts as inactive or inconclusive; further: nearly all actives have a fitted effect of over 30% in size; further: potency means the concentration at half of the fitted maximal effect). The essentials:
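In this qHTS counter screen, HEK293T cells carrying an ER-beta/UAS beta-lactamase reporter, grown in 2% charcoal-stripped FBS, received compound for 16 hr; ATP-based CellTiter-Glo luminescence was then read after 30 min at room temperature.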

The nature of assay [3]: qHTS assay to identify small molecule agonists or antagonists of the thyroid stimulating hormone receptor (TSHR) signaling pathway - wild type cell line counter screen (AID 1259384). Further: potency means the concentration at half of the fitted maximal effect. The essentials: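 Counter screen in untransfected Hek293: compounds (15-point titration, triplicate) plus phosphodiesterase inhibitor Ro20-1724 added after 18 h plating; 30 min RT. Intracellular cAMP via competitive d2/cryptate immunoassay, 1 h incubation.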

Assay [4] concerns the target Thyrotropin receptor (Homo sapiens) (UniProt P16473). The experiment in a line: qHTS assay to identify small molecule antagonists of the thyroid stimulating hormone receptor (TSHR) signaling pathway (AID 1259385). Further: nearly all actives have a fitted effect of over 20% in size. Further: potency means the concentration at half of the fitted maximal effect. The essentials: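 Antagonist mode: compound-treated TSHR-expressing HEK293 cells were stimulated with 1.5 ng/mL TSH (final) in presence of Ro20-1724 for 30 min at RT. HTRF cAMP detection after 1 h; each compound tested at 15 concentrations, triplicate.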

The nature of assay [5]: qHTS assay to identify small molecule agonists of the estrogen receptor alpha (ER-alpha) signaling pathway in the presence of an antagonist - cell viability counter screen (AID 1259386; active means well fitted curve in the direction sought with a large enough effect in the repeat runs; an effect the other way counts as inactive or inconclusive;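 further: cells exposed to compounds for 22 h at 37 °C before the viability read; nearly all actives have a fitted effect of over 30% in size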; further: potency means the concentration at half of the fitted maximal effect). The essentials:
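Steps: 5-day stripped-FBS culture; seed and incubate 24hr; add ICI-182,780 (10.0nM final); pin 15-point compound titration; incubate 22hr at 37C; add CellTiter-Fluor at 21hr; read fluorescence.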

The target of assay [6] is Progesterone receptor (Homo sapiens) (UniProt P06401). The assay can be described thus: qHTS assay to identify small molecule agonists of the progesterone receptor (PR) signaling pathway (AID 1346784). Further: nearly all actives have a fitted effect of over 30% in size. The method, boiled down: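 Seed PR-UAS-bla HEK 293T cells (2% charcoal-stripped FBS), incubate 6 hr at 37C; add compounds in DMSO, 16 hr at 37C; add LiveBLAzer B/G substrate, 2 hr RT; read fluorescence intensity.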

A short description of assay [7]: qHTS assay to identify small molecule antagonists of the progesterone receptor (PR) signaling pathway - cell viability counter screen (AID 1346798; active means well fitted curve in the direction sought with a large enough effect in the repeat runs; an effect the other way counts as inactive or inconclusive; further: series mostly up to about 92 µM; nearly all actives have a fitted effect of over 50% in size). The essentials: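 Measures cytotoxicity in parallel with the PR antagonist reporter read: HEK293T PR-UAS-bla cells get compound and R5020 for 16 hr, and remaining viable cells are quantified by CellTiter-Glo luminescence.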

Assay [8] can be described thus: qHTS assay to identify small molecule agonists of the progesterone receptor (PR) signaling pathway - cell viability counter screen (AID 1346799). Further: nearly all actives have a fitted effect of over 45% in size. The method, boiled down:
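Using the same plates as the PR reporter screen, HEK293T PR-UAS-bla cells received compounds for 16 hr at 37C and were then lysed with CellTiter-Glo; luminescence was read 30 min later at room temperature.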

Assay [9] in a line: qHTS assay to identify small molecule antagonists of the TGF-beta/Smad signaling pathway - cell viability counter screen (AID 1346824; active means well fitted curve in the direction sought with a large enough effect in the repeat runs; an effect the other way counts as inactive or inconclusive; further: nearly all actives have a fitted effect of over 50% in size). The method, boiled down:
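Cytotoxicity counter-screen run in the same wells as the beta-lactamase Smad reporter read: CellTiter-Glo luminescence after 30 min at room temperature. HEK 293T SBE-bla cells had 5 hr compound exposure at 37 C with TGF-beta1 (0.25 ng/mL stock).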

Assay [10] in a line: qHTS assay to identify small molecule agonists of the TGF-beta/Smad signaling pathway - cell viability counter screen (AID 1346829; active means well fitted curve in the direction sought with a large enough effect in the repeat runs; an effect the other way counts as inactive or inconclusive; further: top concentration of the series differs between compounds; nearly all actives have a fitted effect of over 45% in size). The essentials: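 After overnight seating at 37 C and 5% CO2, reporter cells got compounds for 5 hr and FRET substrate for 2 hr; cell viability then came from CellTiter-Glo luminescence.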
Assay [11] in a line: qHTS assay to identify small molecule agonists of the TGF-beta/Smad signaling pathway (AID 1346859; active means well fitted activation curve with a large enough effect in the signal ratio in the repeat runs, not every such curve was filed as active; the % refers to the signal ratio; further: series mostly up to about 77 µM). The method, boiled down: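 Beta-lactamase reporter activity downstream of Smad binding elements was measured in stably transfected HEK 293T cells; compounds were incubated for 5 hr, substrate for 2 hr at room temperature.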
Assay [12] concerns the target Thyrotropin-releasing hormone receptor (Homo sapiens) (UniProt P34981). The assay can be described thus: qHTS assay to identify small molecule antagonists of the thyrotropin-releasing hormone receptor (TRHR) signaling pathway (AID 1346877; active means well fitted inhibition curve with a large enough effect in the repeat runs, not every such curve was filed as active; further: series mostly up to about 51 µM). The essentials:
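Human TRHR in HEK293 cells; inhibition of the intracellular calcium rise triggered by 1 nM TRH was followed by fluorescence over 3 min. Compounds were run at 15 concentrations, three replicates each.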

Assay [13] has the same target. The experiment in a line: qHTS assay to identify small molecule agonists of the thyrotropin-releasing hormone receptor (TRHR) signaling pathway (AID 1346891). Further: potency means the concentration at half of the fitted maximal effect.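 On activation: HEK293 cells expressing TRHR with calcium dye readout; series mostly up to about 58 µM.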 The method, boiled down: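 Overnight-plated (18 h, 37 °C, 5% CO2) TRHR-Hek293 cells; 2 h calcium dye at 37 °C; compound in DMSO; 3-min kinetic fluorescence read.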
Assay [14] addresses Estrogen receptor beta (Homo sapiens) (UniProt Q92731). The assay can be described thus: qHTS assay to identify small molecule antagonists of the estrogen receptor beta (ER-beta) signaling pathway (AID 1259378; active means well fitted inhibition curve with a large enough effect in the signal ratio in the repeat runs, not every such curve was filed as active; the % refers to the signal ratio). The essentials:
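Antagonist mode: compounds added to beta-lactamase reporter HEK293T ER-beta-UAS cells stimulated with E2 (1nM final), 16 hr at 37C. LiveBLAzer B/G FRET substrate, 2 hours room temperature, fluorescence read-out.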

Assay [15] is described as follows: qHTS assay to identify small molecule agonists of the androgen receptor (AR) signaling pathway in the presence of an antagonist - cell viability counter screen (AID 1259379; active means well fitted curve in the direction sought with a large enough effect in the repeat runs; an effect the other way counts as inactive or inconclusive; further: nearly all actives have a fitted effect of over 25% in size; further: potency means the concentration at half of the fitted maximal effect). The method, boiled down:
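Counter screen for cell viability run in parallel with the AR agonist-mode luciferase assay. MDA-kb2 cells were co-treated with nilutamide (3.0uM final) and compounds, then incubated 16 hr at 37C, and CellTiter-Fluor fluorescence was measured.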

Assay [16] concerns the target Estrogen receptor (Homo sapiens) (UniProt P03372). The assay can be described thus: qHTS assay to identify small molecule agonists of the estrogen receptor alpha (ER-alpha) signaling pathway in the presence of an antagonist (AID 1259383). Further: top concentration of the series differs between compounds; nearly all actives have a fitted effect of over 15% in size. The method, boiled down: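 ER-alpha agonism measured under antagonist challenge: 10.0nM ICI-182,780 (final) plus compound, 15 concentrations, 22hr, VM7Luc4E2 ERE-luciferase cells. Read by luminescence.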

Assay [17] addresses Progesterone receptor (Homo sapiens) (UniProt P06401). The experiment in a line: qHTS assay to identify small molecule antagonists of the progesterone receptor (PR) signaling pathway (AID 1346795; active means well fitted inhibition curve with a large enough effect in the signal ratio in the repeat runs, not every such curve was filed as active; the % refers to the signal ratio). The essentials:
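Screening used a GripTite HEK293T line with PR-responsive UAS-beta-lactamase. Cells were challenged with compound in the presence of 1 nM R5020 final for 16 hr at 37C; B/G FRET substrate, 2 hr room temperature, fluorescence.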

The target in assay [18] is Androgen receptor (Homo sapiens) (UniProt P10275). The assay can be described thus: qHTS assay to identify small molecule agonists of the androgen receptor (AR) signaling pathway in the presence of an antagonist (AID 1259381). Further: nearly all actives have a fitted effect of over 15% in size. The method, boiled down: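 AR antagonist background: nilutamide 3.0uM final. Cell line: MDA-kb2, MMTV-driven luciferase, responsive to both AR and GR. Exposure 16hr, 37C, no CO2; ONE-Glo luminescence.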

Assay [19] in a line: qHTS assay to identify small molecule antagonists of the estrogen receptor beta (ER-beta) signaling pathway - cell viability counter screen (AID 1259382; active means well fitted curve in the direction sought with a large enough effect in the repeat runs; an effect the other way counts as inactive or inconclusive; further: nearly all actives have a fitted effect of over 55% in size; further: potency means the concentration at half of the fitted maximal effect). The essentials:
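HEK293T ER-beta-UAS-bla, 2% charcoal-stripped FBS; compounds + 1nM E2 16 hr 37C; CellTiter-Glo luminescence, 30 min RT.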

Assay [20] can be described thus: qHTS assay to identify small molecule antagonists of the sonic hedgehog signaling (Shh) pathway (AID 1259369). Further: nearly all actives have a fitted effect of over 45% in size. The method, boiled down: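 Gli1 transcriptional reporter (firefly Luc) in NIH/3T3 background, conditioned-medium activated. 24hr exposure, luminescence endpoint.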

Inconclusive results are not listed. Activity calls are given as the source filed them. Unless noted, the call rests on the fitted dose curve.

Sequence of Progesterone receptor (Homo sapiens) (P06401 whole entry, looked up): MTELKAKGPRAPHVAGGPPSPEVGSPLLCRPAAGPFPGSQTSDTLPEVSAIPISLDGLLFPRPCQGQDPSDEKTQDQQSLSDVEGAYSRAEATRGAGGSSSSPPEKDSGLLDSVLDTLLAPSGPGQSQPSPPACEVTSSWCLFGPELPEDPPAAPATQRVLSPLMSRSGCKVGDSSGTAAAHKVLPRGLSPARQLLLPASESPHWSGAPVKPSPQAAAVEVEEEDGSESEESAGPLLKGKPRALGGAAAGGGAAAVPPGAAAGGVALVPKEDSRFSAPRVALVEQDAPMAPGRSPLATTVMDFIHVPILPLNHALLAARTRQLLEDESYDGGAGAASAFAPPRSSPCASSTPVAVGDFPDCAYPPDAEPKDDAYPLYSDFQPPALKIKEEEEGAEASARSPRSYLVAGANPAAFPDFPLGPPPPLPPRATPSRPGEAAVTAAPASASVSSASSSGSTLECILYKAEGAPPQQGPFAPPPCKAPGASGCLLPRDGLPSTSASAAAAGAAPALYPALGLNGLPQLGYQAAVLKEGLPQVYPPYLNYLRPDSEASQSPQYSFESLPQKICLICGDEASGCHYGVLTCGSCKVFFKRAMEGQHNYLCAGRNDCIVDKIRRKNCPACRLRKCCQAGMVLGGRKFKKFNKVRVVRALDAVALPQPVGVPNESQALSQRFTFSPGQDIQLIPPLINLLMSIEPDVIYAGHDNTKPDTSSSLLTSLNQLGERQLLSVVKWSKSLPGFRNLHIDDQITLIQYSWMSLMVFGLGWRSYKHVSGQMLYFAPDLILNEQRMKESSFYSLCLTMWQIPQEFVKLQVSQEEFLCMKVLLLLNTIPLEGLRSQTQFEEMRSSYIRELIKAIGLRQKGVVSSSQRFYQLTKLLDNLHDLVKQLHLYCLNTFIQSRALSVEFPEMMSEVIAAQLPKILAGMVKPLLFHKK
Sequence of Thyrotropin receptor (Homo sapiens) (P16473 whole entry, looked up): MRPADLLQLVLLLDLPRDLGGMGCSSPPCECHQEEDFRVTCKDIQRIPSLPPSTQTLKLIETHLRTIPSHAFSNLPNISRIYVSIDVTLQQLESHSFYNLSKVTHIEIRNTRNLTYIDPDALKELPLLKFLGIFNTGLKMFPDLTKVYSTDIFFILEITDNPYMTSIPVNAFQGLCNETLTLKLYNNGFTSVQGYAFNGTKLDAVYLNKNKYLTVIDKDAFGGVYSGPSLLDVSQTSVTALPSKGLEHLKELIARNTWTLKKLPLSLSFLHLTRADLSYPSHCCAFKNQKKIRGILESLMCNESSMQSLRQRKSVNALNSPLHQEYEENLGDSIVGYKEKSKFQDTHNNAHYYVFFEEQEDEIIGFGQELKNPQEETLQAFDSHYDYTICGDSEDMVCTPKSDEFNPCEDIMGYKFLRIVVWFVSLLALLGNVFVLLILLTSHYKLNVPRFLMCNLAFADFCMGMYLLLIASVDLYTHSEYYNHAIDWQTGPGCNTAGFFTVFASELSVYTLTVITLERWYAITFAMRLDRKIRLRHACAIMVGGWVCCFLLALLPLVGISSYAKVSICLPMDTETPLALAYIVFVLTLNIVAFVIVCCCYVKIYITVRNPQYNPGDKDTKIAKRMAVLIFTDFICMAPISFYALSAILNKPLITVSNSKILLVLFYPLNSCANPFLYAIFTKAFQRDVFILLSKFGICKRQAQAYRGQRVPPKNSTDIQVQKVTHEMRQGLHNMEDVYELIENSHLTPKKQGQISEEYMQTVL
Sequence of Thyrotropin-releasing hormone receptor (Homo sapiens) (P34981 whole entry, looked up): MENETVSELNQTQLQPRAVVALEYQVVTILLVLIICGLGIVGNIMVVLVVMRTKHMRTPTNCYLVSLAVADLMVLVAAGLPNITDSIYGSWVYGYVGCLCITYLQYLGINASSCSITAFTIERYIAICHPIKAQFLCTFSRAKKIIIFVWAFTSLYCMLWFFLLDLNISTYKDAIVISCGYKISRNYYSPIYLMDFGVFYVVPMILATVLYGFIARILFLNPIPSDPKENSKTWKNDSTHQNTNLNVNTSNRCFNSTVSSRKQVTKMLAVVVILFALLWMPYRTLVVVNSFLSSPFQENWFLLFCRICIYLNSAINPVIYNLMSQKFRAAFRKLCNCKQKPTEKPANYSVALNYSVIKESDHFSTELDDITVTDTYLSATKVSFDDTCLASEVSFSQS
Sequence of Estrogen receptor (Homo sapiens) (P03372 whole entry, looked up): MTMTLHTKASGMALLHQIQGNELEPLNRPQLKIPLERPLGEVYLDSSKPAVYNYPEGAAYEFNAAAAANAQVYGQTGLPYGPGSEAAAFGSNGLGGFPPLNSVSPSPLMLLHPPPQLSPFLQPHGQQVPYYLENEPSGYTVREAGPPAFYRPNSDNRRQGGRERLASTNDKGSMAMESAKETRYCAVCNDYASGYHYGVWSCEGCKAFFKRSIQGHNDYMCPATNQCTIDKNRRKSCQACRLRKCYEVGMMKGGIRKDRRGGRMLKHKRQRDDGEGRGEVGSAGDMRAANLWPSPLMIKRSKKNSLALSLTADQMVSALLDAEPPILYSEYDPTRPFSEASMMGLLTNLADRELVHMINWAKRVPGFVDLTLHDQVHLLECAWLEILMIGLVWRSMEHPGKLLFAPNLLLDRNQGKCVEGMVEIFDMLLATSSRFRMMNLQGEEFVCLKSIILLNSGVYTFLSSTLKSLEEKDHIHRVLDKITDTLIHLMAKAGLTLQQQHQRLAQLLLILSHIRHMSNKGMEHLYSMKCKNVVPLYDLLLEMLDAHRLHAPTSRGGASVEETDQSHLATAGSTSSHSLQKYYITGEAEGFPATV
Sequence of Estrogen receptor beta (Homo sapiens) (Q92731 whole entry, looked up): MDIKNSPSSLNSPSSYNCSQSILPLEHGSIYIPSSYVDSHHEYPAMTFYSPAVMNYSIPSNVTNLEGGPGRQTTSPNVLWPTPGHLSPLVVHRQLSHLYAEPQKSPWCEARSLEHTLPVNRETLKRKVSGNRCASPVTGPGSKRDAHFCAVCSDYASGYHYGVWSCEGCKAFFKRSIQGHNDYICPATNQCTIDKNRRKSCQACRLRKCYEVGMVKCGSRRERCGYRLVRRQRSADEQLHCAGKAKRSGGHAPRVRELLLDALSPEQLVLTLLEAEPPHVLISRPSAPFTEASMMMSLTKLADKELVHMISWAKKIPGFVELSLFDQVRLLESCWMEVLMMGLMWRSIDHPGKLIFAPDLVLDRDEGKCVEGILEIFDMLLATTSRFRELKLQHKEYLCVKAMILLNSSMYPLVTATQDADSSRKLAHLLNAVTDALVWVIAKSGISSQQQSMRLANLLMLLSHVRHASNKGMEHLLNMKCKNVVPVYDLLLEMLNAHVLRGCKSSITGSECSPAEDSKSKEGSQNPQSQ
Sequence of Androgen receptor (Homo sapiens) (P10275 whole entry, looked up): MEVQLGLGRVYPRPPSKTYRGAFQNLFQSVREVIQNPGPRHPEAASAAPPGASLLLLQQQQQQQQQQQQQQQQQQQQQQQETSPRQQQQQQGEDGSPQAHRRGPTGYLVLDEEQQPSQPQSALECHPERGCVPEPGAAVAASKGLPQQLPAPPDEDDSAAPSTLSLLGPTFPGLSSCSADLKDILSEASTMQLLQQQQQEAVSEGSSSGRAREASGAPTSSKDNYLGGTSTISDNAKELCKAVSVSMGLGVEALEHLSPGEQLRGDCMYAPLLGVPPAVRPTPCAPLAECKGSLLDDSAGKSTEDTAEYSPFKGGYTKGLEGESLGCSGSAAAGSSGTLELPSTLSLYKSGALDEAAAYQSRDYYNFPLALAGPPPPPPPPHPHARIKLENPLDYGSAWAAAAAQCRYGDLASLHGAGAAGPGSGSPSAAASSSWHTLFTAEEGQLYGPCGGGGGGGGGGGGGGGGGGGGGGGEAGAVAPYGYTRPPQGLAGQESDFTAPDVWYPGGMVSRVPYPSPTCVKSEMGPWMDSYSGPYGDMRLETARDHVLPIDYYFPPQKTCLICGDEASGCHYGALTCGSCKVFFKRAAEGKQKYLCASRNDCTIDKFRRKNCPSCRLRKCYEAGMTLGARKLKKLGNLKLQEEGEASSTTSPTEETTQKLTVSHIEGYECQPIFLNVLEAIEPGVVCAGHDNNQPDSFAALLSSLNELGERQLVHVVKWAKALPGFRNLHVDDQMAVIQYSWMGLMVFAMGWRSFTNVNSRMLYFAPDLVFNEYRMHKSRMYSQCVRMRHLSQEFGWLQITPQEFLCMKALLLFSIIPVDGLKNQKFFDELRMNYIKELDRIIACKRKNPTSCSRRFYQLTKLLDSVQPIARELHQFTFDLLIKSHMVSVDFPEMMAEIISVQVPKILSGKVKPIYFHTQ

On to `c1ccc(-c2nc[nH]c2-c2ccccc2)cc1`, for which the Potency entry in [1], in assay [2], in [3], in [4], in [5] and in assay [7] was “inactive” in each case. In addition, the Potency entry in assay [8], in assay [9], in assay [10] and in assay [13] was “inactive” throughout. Further, the molecule was classed as inactive in [6], in assay [11] and in assay [12].
As for `C=Cc1c(C)c2cc3[nH]c(cc4nc(cc5nc(cc1[nH]2)C(C)=C5CCC(=O)O)C(CCC(=O)O)=C4C)c(C)c3C=C`, the Potency entry in [1], in assay [14], in assay [2], in [16], in [3] and in assay [4] was “inactive” each time. Further, the Potency entry in [17], in [7], in assay [8], in assay [9], in assay [10] and in [13] was “inactive” in each case. For the same molecule, the values for the Potency in assay [15] and in assay [5] were 21.1 µM (active) and 26.6 µM (active), respectively. Moreover, the molecule was classed as inactive in assay [6], in assay [11] and in [12].
As to `CNCC[C@@H](Oc1ccccc1C)c1ccccc1`, the Potency result in assay [15], in [18], in assay [16], in assay [3], in [5] and in assay [10] was “inactive” in each case. Also, the values for the Potency in assay [2] and in assay [19] were 26.6 µM (active) and 23.7 µM (active), respectively. Besides, the molecule was classed as inactive in assay [6] and in assay [11].
Turning to `Oc1ccc(C(O)CNCCCCCCNCC(O)c2ccc(O)c(O)c2)cc1O` (stereo not given), the Potency result in assay [20], in assay [19], in assay [4], in assay [17], in [8] and in [9] was “inactive” throughout. Further, the Potency result in assay [10] and in assay [13] was “inactive” in each case. For the same molecule, in [3], the Potency is 6.19 µM (active). Besides, the molecule was classed as inactive in assay [6], in assay [11] and in [12].
On to `CN(C)CC/C=C1\c2ccccc2COc2ccccc21`, for which the figures for the Potency in [2] and in assay [4] were 26.6 µM (active) and 29.8 µM (active), respectively. Further, the Potency entry in assay [18], in assay [3], in assay [5], in [17], in assay [10] and in [13] was “inactive” throughout. In addition, the molecule was classed as inactive in assay [6], in [11] and in assay [12].
In the case of `CC(CN)CCCN` (stereo not given), the Potency entry in assay [1], in assay [14], in assay [2], in assay [19], in assay [16] and in assay [3] was “inactive” throughout. The Potency result in assay [4], in assay [5], in assay [17], in [7], in [8] and in assay [9] was “inactive” in each case. The Potency result in assay [10] and in [13] was “inactive” in each case. Further, the result in [6], in assay [11] and in assay [12] was inactive.
Consider `CCCCC(CC)COCCCN` (stereo not given), for which the Potency entry in [20], in [16], in [3], in assay [4], in assay [7] and in assay [9] was “inactive” in each case. In addition, the Potency result in assay [10] and in [13] was “inactive” each time. The call in [6], in [11] and in [12] was inactive.
On to `CCOC(=O)C1=C(C)NC(C)=C(C(=O)OC)C1c1cccc([N+](=O)[O-])c1` (stereo not given), for which the Potency result in [1], in [14], in assay [15], in assay [2], in assay [19] and in assay [16] was “inactive” throughout. The Potency entry in [3], in [4], in assay [5], in assay [9], in assay [10] and in assay [13] was “inactive” throughout. Further, the molecule was classed as inactive in [6] and in [11].
As for `CC(C)(C)c1cc(CO)cc(C(C)(C)C)c1O`, the Potency result in assay [1], in assay [15], in assay [16], in assay [3], in assay [4] and in [5] was “inactive” in each case. Besides, the Potency result in assay [7], in assay [9], in assay [10] and in assay [13] was “inactive” throughout. Also, the result in assay [6], in assay [11] and in assay [12] was inactive.
For `CCOc1ccc2[nH]cc(C(=O)NCc3ccccc3)c(=O)c2n1`, the Potency result in [19], in assay [16], in assay [3], in assay [4], in assay [5] and in [17] was “inactive” each time. The Potency entry in assay [10] and in assay [13] was “inactive” in each case. The outcome in assay [6], in assay [11] and in assay [12] was inactive.
As for `O=C(O)Cn1c(C(=O)Nc2nc(-c3ccccc3Cl)cs2)cc2ccccc21`, the Potency entry in [20], in [19], in assay [16], in assay [3], in assay [4] and in [5] was “inactive” throughout. The Potency entry in assay [7], in assay [9] and in assay [10] was “inactive” in each case. The molecule was classed as inactive in assay [6]. The Potency in assay [13] is 3.79 µM (active).

The values are drawn from PubChem BioAssay (Tox21).
